# Only some compounds are listed: those with a hit (about 1.5% of all), similar ones and a draw of the others.
# FEN1 inh-1: blocks human flap endonuclease 1; P39748; Recombinant FEN1 flap cleavage, fluorescence, 15 min; Potency, µM (series often up to 114 µM), without a hit: at the highest dose activity change, negative = inhibition, actives largely listed as inhibitors; actives 0.35% (n = 390,000); further: potency means the concentration at half of the fitted maximal effect; on the % scale 0 is the no-effect control and ±100 the full control effect; nearly all actives have a fitted effect of over 65% in size
#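 Quantitative HTS format: each compound was titrated, incubated with 10 nM nuclease for 15 min at room temperature, then challenged with flap substrate at 50 nM final. Signal change over 15 min gave concentration–effect curves.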
# TDP1 inh: TDP1 (human) enzyme inhibition. AID 485290. Potency, µM (series often up to 130 µM), inactives show top-dose activity change, negative = inhibition, most hits filed as inhibitors. actives 0.28% (n = 350,000). recombinant TDP1, AlphaScreen DNA substrate cleavage; further: potency means the concentration at half of the fitted maximal effect; on the % scale 0 is the no-effect control and ±100 the full control effect; nearly all actives have a fitted effect of over 40% in size
#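 Recombinant E. coli-expressed Tdp1 (1 nM) preincubated with compound 15 min at RT, then 5'-biotin/3'-phosphotyrosine-FITC DNA substrate (15 nM) added for 5 min. AlphaScreen beads (10 ug/ml) added, 10 min RT; tyrosine-FITC cleavage read as signal loss.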
# Tb PFK block: blocks T. brucei phosphofructokinase | O15648 | T. brucei PFK, ADP-Glo luminescence | Potency, µM (doses to about 57.5 µM), without a hit: at the top dose activity, negative = inhibition, hits mostly inhibitors | actives 0.17% (n = 330,000) | AID 485367;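 further: potency means the concentration at half of the fitted maximal effect; 0% = uninhibited 1x PFK enzyme wells and -100% = no-enzyme wells; nearly all actives have a fitted effect of over 60% in size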
#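 ADP-Glo luminescence quantified ADP after 45 min at room temperature, with 1.25 nM T. brucei PFK, 0.1 mM ATP and 0.5 mM fructose-6-phosphate in pH 8.0 TEA buffer. qHTS titrations up to 57 µM; curves classified by quality.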
# PI5P4Ka inh: blocks human PI5P4K alpha kinase activity | P48426 | PI5P4Kalpha enzyme, ADP-Glo luminescence, 60 min; stronger effect = lower value | max response, % | actives 1.2% (n = 330,000); active means max response of -50% or lower; inconclusive means between -30% and -50%; inactive means -30% or higher; further: value at the top dose of about 77 µM; on the % scale 0 is the no-effect control and ±100 the full control effect
#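 Enzyme plus substrate dispensed, test compounds pinned in, then ATP (5 microM final) added. After 60 min at RT, ADP-Glo reagent 1 for 45 min and reagent 2 for 30 min preceded luminescence imaging.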
# WRN inhibitor: blocks human WRN helicase; Q14191; actives 0.46% (n = 360,000); WRN helicase unwinding, fluorescent forked duplex, kinetic; Potency, µM (titrated, usually from 114 µM), without a hit: at the highest dose activity change, negative = inhibition, usual class: inhibitors; further: potency means the concentration at half of the fitted maximal effect; on the % scale 0 is the no-effect control and ±100 the full control effect; nearly all actives have a fitted effect of over 55% in size
# Target sequence (Q14191 whole entry, looked up): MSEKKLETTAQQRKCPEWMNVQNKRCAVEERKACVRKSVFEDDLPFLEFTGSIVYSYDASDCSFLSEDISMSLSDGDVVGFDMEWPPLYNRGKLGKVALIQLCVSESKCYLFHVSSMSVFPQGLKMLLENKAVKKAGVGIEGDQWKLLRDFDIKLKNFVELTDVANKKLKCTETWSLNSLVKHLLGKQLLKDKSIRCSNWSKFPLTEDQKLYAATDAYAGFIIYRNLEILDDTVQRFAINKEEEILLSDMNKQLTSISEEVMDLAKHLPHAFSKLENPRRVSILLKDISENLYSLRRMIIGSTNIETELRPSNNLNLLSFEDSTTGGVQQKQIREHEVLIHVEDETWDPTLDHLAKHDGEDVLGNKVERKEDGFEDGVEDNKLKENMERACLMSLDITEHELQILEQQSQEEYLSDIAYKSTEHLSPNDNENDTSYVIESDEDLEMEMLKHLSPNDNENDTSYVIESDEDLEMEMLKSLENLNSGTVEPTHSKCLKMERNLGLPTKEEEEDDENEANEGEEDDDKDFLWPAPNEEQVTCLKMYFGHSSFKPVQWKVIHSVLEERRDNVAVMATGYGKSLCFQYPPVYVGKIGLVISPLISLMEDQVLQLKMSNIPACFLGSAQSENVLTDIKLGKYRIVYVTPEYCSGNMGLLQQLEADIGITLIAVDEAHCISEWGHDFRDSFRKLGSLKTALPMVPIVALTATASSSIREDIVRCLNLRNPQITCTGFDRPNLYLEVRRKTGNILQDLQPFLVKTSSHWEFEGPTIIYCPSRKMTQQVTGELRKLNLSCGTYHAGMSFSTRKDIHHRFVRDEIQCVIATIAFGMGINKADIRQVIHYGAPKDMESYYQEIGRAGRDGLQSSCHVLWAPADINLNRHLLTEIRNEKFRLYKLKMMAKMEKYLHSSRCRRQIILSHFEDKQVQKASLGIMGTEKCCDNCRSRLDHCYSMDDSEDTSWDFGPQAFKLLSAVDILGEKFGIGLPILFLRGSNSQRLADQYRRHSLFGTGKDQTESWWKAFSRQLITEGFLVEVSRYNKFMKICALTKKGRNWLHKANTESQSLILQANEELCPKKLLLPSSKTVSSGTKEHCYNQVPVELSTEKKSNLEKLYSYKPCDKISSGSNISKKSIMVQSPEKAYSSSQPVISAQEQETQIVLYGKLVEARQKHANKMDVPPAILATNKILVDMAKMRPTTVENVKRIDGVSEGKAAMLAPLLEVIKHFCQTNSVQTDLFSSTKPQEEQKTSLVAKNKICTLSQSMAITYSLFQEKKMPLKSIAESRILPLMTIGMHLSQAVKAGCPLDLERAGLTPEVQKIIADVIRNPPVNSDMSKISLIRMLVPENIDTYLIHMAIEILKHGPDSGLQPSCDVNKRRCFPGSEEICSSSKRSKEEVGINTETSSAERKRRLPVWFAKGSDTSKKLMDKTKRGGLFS
#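 Screening of the MLSMR collection measured strand separation of a quenched forked DNA duplex (100 nM) by 20 nM WRN with 2 mM ATP, all final. Compounds were preincubated with enzyme 15 min at room temperature.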
# Tb PGK inh: inhibitors of T. brucei phosphoglycerate kinase; P07378; PGK/GAPDH coupled, Kinase-Glo luminescence, 60 min; Potency, µM (highest dose often 57.5 µM), inactives show at the highest dose activity change, negative = inhibition, actives largely listed as inhibitors; actives 0.043% (n = 380,000); AID 602233; further: potency means the concentration at half of the fitted maximal effect; on the % scale 0 is the no-effect control and ±100 the full control effect; nearly all actives have a fitted effect of over 60% in size
#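 Recombinant glycosomal PGK reaction used 1,3-bisphosphoglycerate generated in-well by GAPDH (100nM final) in 100mM TEA pH 7.6, 5mM MgCl2, 0.01% Tween-20. After 60 minutes at room temperature, ATP was read by Kinase-Glo Plus luminescence end-point.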
# FEN1 inh-2: confirmation of human FEN1 inhibitors; shares compounds with FEN1 inh-1; FEN1 flap cleavage, TAMRA/BHQ2 fluorogenic DNA substrate; Potency, µM, most hits filed as inhibitors; actives 79% (n = 880); further: potency means the concentration at half of the fitted maximal effect; nearly all actives have a fitted effect of over 60% in size
# An asterisk follows results filed as active; i = inactive; ? = inconclusive; . = no result given; [ ] = remark or other dose. Unless noted, the call rests on the fitted dose curve; in most records, active means well fitted curve in the direction sought with a large enough effect; inconclusive means small, poorly fitted or top-dose-only effect, or another doubt; inactive means no such curve, though single readings can be large; an effect the other way counts as inactive or inconclusive.
SMILES,FEN1 inh-1,TDP1 inh,Tb PFK block,PI5P4Ka inh,WRN inhibitor,Tb PGK inh,FEN1 inh-2
CN(C)CCCNc1cc(O)c2ncccc2c1,-26.9%,2.8%,?,.,.,7.2%,37.9*
Cc1ccccc1-n1c(C)nnc1SC(C)C(=O)NCc1ccco1 (centres undefined),-1.3%,.,.,.,.,.,.
CC1(Cc2cccc(C(F)(F)F)c2)C(=O)Nc2c(Cl)ccc(Cl)c21 (centres undefined),.,.,.,7.2,-7.7%,.,.
Cc1ccc(-c2nc3ccccc3o2)cc1NC(=O)C(C)Oc1ccccc1 (centres undefined),1.8%,.,.,.,.,.,.
COc1ccc(-n2nc(C(=O)NCC(=O)NCCCN3CCOCC3)c3ccccc3c2=O)cc1,-10.1%,3.3%,-10.2%,-3.2,7.1%,3.0%,.
COc1cc(/C=C/c2nc3ccccc3c(=O)[nH]2)cc(Cl)c1O,?,-15.9%,1.0%,4.9,-34.5%,-9.9%,?
Cc1ccc(-c2nc(NCCCO)c3ccccc3n2)cc1,-6.2%,2.8%,0.3%,-0.4,12.2%,-9.1%,.
CC1(C)OC(=O)C(=Cc2ccc(-c3ccc(Cl)c(C(=O)O)c3)o2)C(=O)O1,?,50.1µM*,9.0%,?,44.7µM*,-16.3%,.
Cn1c(=O)c(C(=O)Nc2ncccc2O)c(O)c2ccccc21,50.1µM*,3.1%,0.0%,.,-6.6%[57.1 µM],i,60.1*
COC(=O)[C@H](CC(C)C)NS(=O)(=O)NC(=O)OC(C)(C)C,16.8%,.,.,.,.,.,.
CC(C)CCN1CCc2nc(-c3ccccc3)c3c(c2C1)COC(C)C3 (centres undefined),.,11.1%[21 µM],.,.,.,.,.
COC(=O)/C=C1\SC(=Nc2ccc(Cl)c(Cl)c2)NC1=O,-8.9%,7.4%,0.5%,8.9,-5.2%[57.1 µM],-7.7%,.
CCN(CCCNc1cc2c(c(N)c1S(=O)(=O)O)C(=O)c1ccccc1C2=O)c1ccccc1,.,.,.,-55.8*,5.4%[11.6 µM],?,?
CCC1=NN2C(=N)/C(=C\c3cccn3-c3c(C)cccc3C)C(=O)N=C2S1,10.3%,5.0%,0.7%,-21.4,-5.7%,i,.
O=C(Nc1nc2ccccc2s1)c1cc(-c2ccco2)nc2ccccc12,9.0%,2.7%,-3.1%,-16.4,50.1µM*,i,.
CC1=C(C(=O)OCc2ccccc2)C(c2ccccc2)NC(=O)N1CCCCCC(=O)O (centres undefined),-2.0%,2.6%,-0.2%,0.0,-6.3%,-8.8%,.
CCCOc1cc(N)ccc1C(=O)OCCN(CC)CC,-2.6%,2.2%[56.1 µM],0.1%,2.0,2.3%,-1.6%,.
CCCCNC(=O)[C@@H]1CC=C[C@@H]2CCN(Cc3ccccc3)C(=O)[C@@H]21,-0.2%,.,.,.,.,.,.
N#Cc1cc2c([nH]c1=O)CCCC2,12.4%,4.8%,-9.2%,0.8,4.7%,-7.1%,.
C[N+]1(CC(=O)c2ccc(-c3ccccc3)cc2)CCOCC1,-1.9%,.,.,.,.,.,.
CC#CCN1c2ccccc2[C@]23C[C@@H](C(=O)OC)N(C(=O)COCc4ccccc4)C2=NC(C(=O)OC)=C(C(=O)OC)[C@H]13,.,13.7%[12.3 µM],.,.,.,.,.
COc1cc(OC)c(-c2c3cc(O)c(=O)cc-3oc3cc(O)c(O)cc23)cc1OC,50.1µM*,8.0%,?,-29.6,2.38µM*,?,33.8*
COc1cc(/C=C2\SC(=Nc3ccc(Cl)c(C(=O)O)c3)NC2=O)c(Br)c(Br)c1O,25.1µM*,8.91µM*,0.7%,-106.2*,?,-10.1%,37.9*
CN(C(=O)COC(=O)c1ccccc1C(=O)c1ccccc1)c1ccccc1,-2.3%,1.4%,6.1%,4.2,-3.6%,-0.5%,.
O=C(O)c1cccc(NC(=O)c2ccc3c(c2)C(=O)N(Cc2ccco2)C3=O)c1,-8.0%,50.1µM*,-5.8%,-26.4,-19.2%[11.6 µM],-4.1%,.
SMILES,FEN1 inh-1,TDP1 inh,Tb PFK block,PI5P4Ka inh,WRN inhibitor,Tb PGK inh,FEN1 inh-2
Clc1ccccc1OCCSc1nnc(-c2cccs2)o1,-26.8%,-17.2%,.,.,.,3.7%,.
N#C/C(=C\c1cc(O)c(O)c(O)c1)C(N)=O,?,.,?,-76.5*,-30.3%,.,13.5*
CCCN1CCN(CCCNC(=O)c2cc3c(Cl)nc4ccccc4c3s2)CC1,44.7µM*,5.8%,.,.,.,-4.1%,?
O=C1CCc2cc(S(=O)(=O)Nc3cccc(F)c3)ccc2N1,.,-3.1%,.,.,.,.,.
c1ccc(-n2nnc3ccccc32)cc1,1.9%,.,0.4%,-0.6,9.7%,-0.1%,.
CC1CCN(CCCNC(=O)c2cc3c(Cl)nc4ccccc4c3s2)CC1,?,0.0%,3.2%,-0.7,37.4%,.,?
CCCc1c(C)[nH]c2ccc(C(=O)O)cc2c1=S,44.7µM*,?,-7.0%,?,25.1µM*,?,42.6*
CCCN(CCC)c1nc(N)nc(C#N)n1,6.9%,0.7%,.,.,.,.,.
C=CCc1cccc2cc(C(=O)Nc3ccc(S(=O)(=O)Nc4nnc(CC)s4)cc3)c(=O)oc12,39.8µM*,50.1µM*,-2.8%,2.6,-31.9%,?,84.9*
C=CCn1c(SCC(=O)NC2CCS(=O)(=O)C2)nc2scc(C3CC3)c2c1=O (centres undefined),-17.6%,3.0%,1.7%,.,0.3%,-1.7%,.
O=C(NCCCN1CCCC1)c1cc2c(Cl)nc3ccccc3c2s1,39.8µM*,-6.9%,-1.5%,3.7,37.4%,4.1%,37.9*
COc1ccc(CCNc2c3ccccc3nc3ccccc23)cc1OC,50.1µM*,1.4%,12.4%,-3.5,-4.0%[11.6 µM],3.9%,?
CN(C)c1ccc(/C=C/c2c3c(nc4ccccc24)CCCC3)cc1,-4.3%,.,.,.,.,.,.
NC(=O)C1C(=O)c2ccccc2C1(C[N+](=O)[O-])c1ccccc1 (centres undefined),44.7µM*,.,.,-6.0,4.0%[11.6 µM],-1.0%,42.6*
CCC(Sc1nc(-c2ccccc2)c(C#N)c(=O)[nH]1)C(=O)Nc1nnc(C)s1 (centres undefined),?,0.0%,3.0%,-24.6,-17.9%,-1.0%,47.8*
Cc1ccc2oc(=O)c3cc(C(=O)NCCCN4CCCCCC4)sc3c2c1,?,-1.0%,-3.4%,2.6,5.3%[11.6 µM],6.1%,?
N#C/C(=C\c1ccc([N+](=O)[O-])o1)C(=O)Nc1ccc(F)cc1,-19.1%,6.0%,-27.3%,-84.1*,?,6.2%,47.8*
CCc1ccc(C(c2ccccc2)c2c[nH]c3ccc(C)cc23)s1 (centres undefined),?,6.4%,.,.,.,7.5%,.
CC[C@H](C)[C@H](NC(=O)[C@@H]1CCCN1C(=O)[C@H](C)NC(=O)[C@H](CC(N)=O)NC(=O)[C@@H]1CCCN1C(=O)[C@@H]1CCCN1C(=O)[C@H](CCCN=C(N)N)NC(=O)[C@H](Cc1ccc(O)cc1)NC(=O)[C@H](C)NC(=O)[C@@H]1CCCN1C(=O)[C@@H]1CCCN1C(=O)[C@@H](N)[C@@H](C)O)C(=O)N[C@@H](CC(C)C)C(=O)O,.,8.2%,.,.,.,.,.
